We go through eleven compounds from PubChem BioAssay AID2110 (National Center for Advancing Translational Sciences (NCATS), 2009).

Records with an inconclusive call do not appear. A number with no mark means an inactive call. Active and inactive are the calls of the source. The call rests on the fitted dose curve; in most records, active means well fitted curve in either direction with a large enough effect; inconclusive means small, poorly fitted or top-dose-only effect; inactive means no such curve, though single readings can be large or run the other way.

The target in this experiment is Lysosomal alpha-glucosidase (Homo sapiens) (UniProt P10253). The experiment can be described thus: Confirmation of Inhibitors and Activators of Purified Human alpha-Glucosidase Using an Alternate Red Fluorescent Susbtrate. The conditions noted are these: purified enzyme, red fluorogenic substrate; series mostly up to 63.4 µM; activity change, negative = inhibition: at the top concentration. The essentials: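 Recombinant human alpha-glucosidase (4 nM) with resorufin-[…] (400 uM) in 50 mM citrate buffer pH 5.0, 0.005% Tween-20, 20 min at room temperature, stopped at pH 10. AC50 from Hill fits.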
With `CC(=O)c1ccc(N2CCN(S(=O)(=O)c3ccc4c(c3)CCCN4C(C)=O)CC2)cc1`, the “activity change, negative = inhibition” value was -15.8%. For `CCCN1CNc2c(c(=O)[nH]c(=S)n2CCc2ccc(C)cc2C)C1`, the Potency was 2820 nM (active). On to `CCCN1CNc2c(c(=O)[nH]c(=S)n2CCc2ccc(OC)c(OC)c2)C1`, for which the Potency was 2000 nM (active). As to `Nc1nc(N)c2nc(-c3ccccc3)c(N)nc2n1`, the “activity change, negative = inhibition” value is 0.18%. Regarding `CCCN1CNc2c(c(=O)[nH]c(=S)n2CCc2cc(Cl)ccc2Cl)C1`, the Potency is 794 nM (active). For the compound `CCCN1CNc2c(c(=O)[nH]c(=S)n2CCc2ccc(C)c(C)c2)C1`, the Potency is 1120 nM (active). Take `CCCN1CNc2c(c(=O)[nH]c(=S)n2CCc2ccc(Cl)cc2)C1`: the Potency is 11200 nM (active). Take `c1csc(-c2nc(NCC3CCCO3)c3ccccc3n2)c1` (stereo unspecified): the “activity change, negative = inhibition” value is -0.393% [at 32.7 µM]. `COc1ccc(N2CCN(S(=O)(=O)c3ccc4c(c3)CC(=O)N4)CC2)cc1`: the Potency was 18800 nM [inhibitor] (active). With `CCCN1CNc2c(c(=O)[nH]c(=S)n2CCC(C)(C)C)C1`, the “activity change, negative = inhibition” value is -1.75%. The same measure, in the same setting: then `CC(=O)c1ccc(N2CCN(S(=O)(=O)c3ccc(N4CCCC4=O)cc3)CC2)cc1`, with -2.38%.
